S-ASM inh – inhibitors of human secretory acid sphingomyelinase; P17405; placental ASM, HMU-PC fluorogenic substrate, 60 min; Potency, µM (highest dose often 57.5 µM), without a hit: at the top dose activity change, negative = inhibition, usual class: inhibitors; 340,000 tested, 0.006% active; AID 504937; further: potency means the concentration at half of the fitted maximal effect
Target sequence (P17405 47-631 limits assumed): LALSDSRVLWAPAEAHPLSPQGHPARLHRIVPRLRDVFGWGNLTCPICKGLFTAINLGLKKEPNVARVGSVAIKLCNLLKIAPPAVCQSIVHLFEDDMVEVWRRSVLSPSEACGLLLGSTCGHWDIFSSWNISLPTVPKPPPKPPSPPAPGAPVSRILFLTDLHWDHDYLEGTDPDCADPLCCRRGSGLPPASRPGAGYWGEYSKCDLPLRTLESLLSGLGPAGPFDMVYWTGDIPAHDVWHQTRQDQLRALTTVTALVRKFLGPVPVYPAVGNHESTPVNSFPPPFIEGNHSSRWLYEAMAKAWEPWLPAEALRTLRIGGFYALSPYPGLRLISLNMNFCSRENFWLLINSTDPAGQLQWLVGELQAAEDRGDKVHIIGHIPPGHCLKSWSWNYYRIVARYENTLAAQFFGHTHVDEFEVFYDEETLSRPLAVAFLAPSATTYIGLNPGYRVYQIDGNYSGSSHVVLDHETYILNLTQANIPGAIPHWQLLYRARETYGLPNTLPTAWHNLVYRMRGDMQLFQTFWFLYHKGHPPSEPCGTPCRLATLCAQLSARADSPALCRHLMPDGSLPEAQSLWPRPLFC
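Fluorescence read-out (Ex 386 nm, Em 447 nm) after stopping the reaction at pH 10. Enzyme: ASM from human placenta; substrate HMU-PC0, 9 uM final; 60 min, 37 °C. Compound preincubation 10 min, ambient temperature.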
DT40 TDP1 CPT – growth inhibition of DT40 Tdp1-/-;hTDP1 cells with camptothecin (screen for TDP1 inhibitors). chicken DT40 Tdp1-/-;hTDP1 cells + 20 nM CPT, ATP luminescence, 48 h. Potency, µM (series often up to 46.2 µM), without a hit: at the top dose activity change, negative = growth inhibition, most hits filed as inhibitors. 420,000 tested, 12% active. AID 686979; further: potency means the concentration at half of the fitted maximal effect; on the % scale 0 is the no-effect control and ±100 the full control effect; nearly all actives have a fitted effect of over 55% in size
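Chicken DT40 Tdp1-/- cells stably complemented with human TDP1 were seeded at 400 cells/well in medium containing 20 nM camptothecin, exposed to pin-transferred compounds, and grown at 37 °C for at least 48 hr. Viability was read as ATP luminescence.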
TDP1 cell noCPT – qHTS for Inhibitors of human tyrosyl-DNA phosphodiesterase 1 (TDP1): qHTS in cells in absence of CPT; DT40 Tdp1-/- hTDP1 cells, no CPT, ATP luminescence, 48 h; 420,000 tested, 15% active; Potency, µM (doses to about 46.2 µM), for inactives: top-dose activity change, negative = growth inhibition, usual class: inhibitors; AID 686978, 2013; further: potency means the concentration at half of the fitted maximal effect; on the % scale 0 is the no-effect control and ±100 the full control effect; nearly all actives have a fitted effect of over 55% in size
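Readout: luminescence from CellTiter-Glo after 30 min in the dark at RT. Cells: DT40 Tdp1-/- with stable hTDP1, 400/well. Exposure: compounds alone, ≥48 hr, 37 °C.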
TGFb SMAD3 inh – TGF-b pathway inhibition; Potency, µM (doses to about 46.1 µM), for inactives: at the top dose activity, negative = inhibition, most hits filed as inhibitors; HepG2 CAGA-GFP TGF-b/SMAD3 reporter, GFP fluorescence, 18 h; TGF-beta stimulated, 500 pg/mL final; AID 588855; 410,000 tested, 1.2% active; further: potency means the concentration at half of the fitted maximal effect; on the % scale 0 is the no-effect control and ±100 the full control effect; nearly all actives have a fitted effect of over 65% in size
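TGF-beta reporter screen: HEPG2 CAGA-GFP, 1% FBS, 500 pg/mL TGF-beta final, 18 h; per-cell GFP summed per well; curves fitted and categorized by class.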
HepG2 tox – kills HepG2 cells in TGF-b inhibitor counter-screen | HepG2 CAGA-GFP viability, ATP luminescence, 18 h | Potency, µM (doses to about 46.1 µM), without a hit: at the highest dose activity change, negative = cytotoxicity, hits mostly cytotoxic | 410,000 tested, 0.76% active; further: potency means the concentration at half of the fitted maximal effect
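CellTiter-Glo luminescence gave cytotoxicity after 18 hours at 37 degrees C. The cells were HepG2 CAGA-GFP in 1% FBS DMEM, stimulated with 500 pg/mL TGF-beta after compound addition. %Activity was normalised to no-cell wells (complete cell-killing) and DMSO (no toxicity), and curves were fitted and classified.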
IL1B secr inh – inflammasome signaling inhibition, IL-1 beta readout | THP-1 LPS/ATP IL-1B secretion, AlphaLISA, 16 h; active compounds read low | activity change, % at 57.5 µM | 360,000 tested, 4.7% active; in the data active means activity change below about -50%; inconclusive means mostly about -30% to -49%; further: on the % scale 0 is the no-effect control and ±100 the full control effect
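THP-1 cells pretreated 1 hr with compounds (up to 57.5 uM final), then stimulated with LPS (250 ng/mL final) plus ATP (1.25 mM final); secreted IL-1B measured by AlphaLISA after 16 hr, decreased signal indicating inhibition.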
* = called active by the depositor; ? = inconclusive; · = no result given. In the library only some 19% were active in any assay of this set; here they are far more common. Unless noted, the call rests on the fitted dose curve; in most records, active means well fitted curve in the direction sought with a large enough effect; inconclusive means small, poorly fitted or top-dose-only effect, or another doubt; inactive means no such curve, though single readings can be large; an effect the other way counts as inactive or inconclusive.

SMILES	S-ASM inh	DT40 TDP1 CPT	TDP1 cell noCPT	TGFb SMAD3 inh	HepG2 tox	IL1B secr inh
O=C(Nc1ccccn1)C(c1ccccc1)c1ccccc1	·	15µM*	21µM*	-1%	-5%	33
Cc1cc(N2CCOCC2)nc2ccc(NC(=S)N3CCCCC3C)cc12 (stereo unspecified)	147%	?	?	-18%	-2%	-67*
CCOC(=O)c1sc2nc(NC(=O)COc3ccccc3)sc2c1C	434%	?	18µM*	1%	-1%	-2
CCc1ccc(CNC(=O)COc2cc(=O)n(CC)c3ccccc23)cc1	·	?	26µM*	?	-25%	·
Cc1cc(C)c(C)c(S(=O)(=O)N2CCC(C(=O)N3CCCC3)CC2)c1C	-1%	-13%	-21%	-29%	-26%	0
COc1ccc(CNC(=O)Cn2ccc3cc(S(=O)(=O)N4CCCCC4)ccc32)cc1OC	·	?	?	?	-3%	·
COc1ccc(C)cc1NC(=O)CSc1nc2ccccc2nc1N1CCCC1	74%	?	21µM*	-5%	-2%	11
COc1cc(C=O)ccc1Oc1ccc(S(=O)(=O)N2CCOCC2)cc1[N+](=O)[O-]	-2%	-10%	-29%	9%	0%	-57*
CC(C)[C@H](NC(=O)c1ccccc1)C(=O)OCC(=O)c1ccc2c(c1)NC(=O)CO2	0%	4.6µM*	5.8µM*	-6%	10%	0
Cc1ccc(CSc2ncc(Cl)c(C(=O)Oc3ccc(F)cc3)n2)cc1	·	-23%	-5%	-20%	-55%	·
Cc1cccc(N2CCN(C(=O)CSc3nc4ccccc4nc3N3CC(C)OC(C)C3)CC2)c1C (stereo unspecified)	2%	2.1µM*	4.1µM*	-18%	-31%	16
CCCc1cc(N2CCCC2)n2nc(C)c(-c3ccccc3)c2n1	41%	?	?	-12%	1%	15
Cc1ccc(N2CCN(C(=O)c3cnn(-c4ccc(C)c(C)c4)c3C3CCNCC3)CC2)c(C)c1	·	6.5µM*	6.5µM*	?	-91%	·
COc1cccc(CN2CCN(c3ncccn3)CC2)c1	4%	-16%	-14%	0%	-6%	-19
Cc1nc2c(-c3ccccc3)c(C)nn2c(C)c1CCC(=O)Nc1ccccc1F	·	18µM*	?	?	-1%	·
COc1ccc(CCNC(=O)c2c(C)oc3ncn(CC(C)C)c(=O)c23)c(OC)c1	·	16µM*	16µM*	-6%	-3%	·
CCOC(=O)c1ccc(NC(=O)c2nsc3ccccc23)cc1	·	18µM*	?	·	-55%	·
COc1ccc(OC)c2c1cc(C(=O)N[C@H](C(=O)N1CCC[C@H]1C(=O)O)C(C)C)n2C	2%	-16%	-12%	2%	7%	14
Cc1c(C(=O)N2CCOCC2)c(S(=O)(=O)Nc2ccc(OC(F)(F)F)cc2)c(C)n1C	-2%	?	-24%	13%	4%	0
CCn1c(=O)c2cc(C(=O)NC3CCCCCC3)sc2c2ccccc21	·	16µM*	16µM*	-18%	-18%	·
CC(=O)Nc1ccc(Br)c2ccccc12	3%	-17%	?	-11%	-6%	7
O=C(NC(c1ccccc1)c1ccc2ccccc2n1)C1CCN(Cc2ccc(Cl)c(Cl)c2)CC1 (stereo unspecified)	·	?	15µM*	?	-29%	?
COc1ccc(C(=O)NCCS(=O)(=O)N2CCCC2)cc1	-2%	13%	-23%	2%	5%	-7
Cc1nc(SCC(=O)Nc2cc(C)on2)c2c(=O)n(C)c(=O)n(C)c2n1	2%	-21%	-24%	16%	3%	10
N#Cc1ccc(C(=O)OCC(=O)N2CCCCCC2)cc1	1%	4%	3%	0%	-1%	0
SMILES	S-ASM inh	DT40 TDP1 CPT	TDP1 cell noCPT	TGFb SMAD3 inh	HepG2 tox	IL1B secr inh
CCc1ccc2nc(Nc3ccc(OC)cc3OC)c(C#N)cc2c1	-7%	-6%	?	-1%	-1%	-14
COc1ccc(CCN2C(=O)C3C4CCC(C4=C(C)C)C3C2=O)cc1OC (stereo unspecified)	10%	?	8.2µM*	0%	1%	2
CC(C)Cn1c(N)c(C(=O)COC(=O)c2cc(C3CC3)nc3ccccc23)c(=O)n(C)c1=O	-16%	?	21µM*	?	-17%	-4
CC1=NN(C(=O)COc2ccc(C)c(C)c2)C(O)(c2ccc(Cl)cc2)C1 (stereo unspecified)	-3%	13µM*	15µM*	0%	-76%	-15
CCCCn1c(N)c(N(CCOC)C(=O)CN2C(=O)NC3(CC(C)CC(C)(C)C3)C2=O)c(=O)[nH]c1=O (stereo unspecified)	-1%	-15%	26%	-7%	-1%	0
CCN(CC)CCC(c1ccc(OC)cc1)c1c(OC)cc(OC)c2c(C)cc(=O)oc12 (stereo unspecified)	·	·	·	?	18µM*	·
NC(=O)c1cccc(-c2coc3c(C(=O)NCc4ccccc4)cccc23)c1	·	?	18µM*	?	-18%	-22
Oc1cccc(-c2nc3c4c(ncn3n2)-c2ccccc2CC42CCCC2)c1	-22%	18µM*	18µM*	?	-96%	?
COC(=O)c1cc(S(=O)(=O)N(C)Cc2ccco2)c[nH]1	4%	10%	-16%	12%	-19%	-6
CC(C)C[C@@H](CN1CCC[C@@H]1CN1C(=O)C(=O)NC[C@@H]1Cc1ccc(O)cc1)N1C[C@H](Cc2ccc(O)cc2)N(CC2CCCCCC2)C(=O)C1=O	·	3%	-22%	·	·	-13
Clc1ccc(OCCn2cnc3ccccc32)cc1	-1%	23µM*	18µM*	?	-28%	0
CCN1C(=O)[C@H]2[C@@H](c3ccc(C)cc3)N3C(=O)N(c4ccc(C(F)(F)F)cc4)C(=O)[C@@]3(CC(C)C)[C@H]2C1=O	-9%	?	16µM*	-1%	-1%	2
CC(C)(C)c1ccc(/C=C(\C#N)C(=O)NCCN2CCOCC2)cc1	-1%	-17%	-16%	25%	-2%	?
Cc1ccccc1C1CC(=O)NC2=C1C(=O)CCC2 (stereo unspecified)	25%	5%	-2%	19%	-11%	-4
Cc1cccc(NC(=O)CC2C(=O)NCCN2C(=O)Nc2ccc(Cl)cc2)c1 (stereo unspecified)	-24%	?	-26%	?	-33%	?

Compound activity from PubChem.
